“And” between values parts separate entries of the source, which are not always exact repeats. Identical values can stand only once. Results filed as inconclusive are left out. A number with no mark means an inactive call. The source made the active and inactive calls. The call rests on the fitted dose curve; in most records, active means well fitted curve in the direction sought with a large enough effect; inconclusive means small, poorly fitted or top-dose-only effect, or another doubt; inactive means no such curve, though single readings can be large; an effect the other way counts as inactive or inconclusive.

Assay [1] has as its target Cellular tumor antigen p53 (Homo sapiens) (UniProt P04637). Description: Primary qHTS for small molecule compounds that upregulate eGFP-tagged delta133p53alpha (in N-terminal) cells. (AID 2060322). Further: nearly all actives have a fitted effect of over 75% in size. Further: potency means the concentration at half of the fitted maximal effect.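 On activation: series mostly up to about 56 µM; 0% = DMSO vehicle and 100% = reference activator.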 Particulars: NCI-H358 eGFP-delta133p53alpha fluorescence, 24 h; activation: stronger effect = higher value. The gist of the method:
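NCI-H358 cells pre-induced 24 h with 10 ng/ml doxycycline to express N-terminal eGFP-delta133p53alpha, then dosed 24 h at 37C without doxycycline; fixed, Hoechst-stained, GFP intensity by laser scanning cytometry, normalized to DMSO (0%) and 57.5 uM 5-azacytidine (100%).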

For assay [2], the target named is Aldehyde dehydrogenase, mitochondrial (Homo sapiens) (UniProt P05091). Kind of assay: qHTS for Inhibitors of the Aldehyde Dehydrogenase Family (ALDH2) Primary screen (AID 2061308).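 Further: plate controls were vehicle for no effect and reference inhibitor for full effect; nearly all actives have a fitted effect of over 55% in size.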
In assay [3] the target is Retinaldehyde dehydrogenase 3 (Homo sapiens) (UniProt P47895). Kind of assay: qHTS for Inhibitors of the Aldehyde Dehydrogenase Family (ALDH1A3) Primary screen (AID 2061315).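 Further: plate controls were DMSO vehicle for no effect and reference inhibitor for full effect.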
Assay [4] can be described thus: BET inhibitor-based combinations targeting novel dependencies in MECOM-rearranged (r) AML: SET-2 cell line (AID 2202231). Further: nearly all actives have a fitted effect of over 35% in size. Further: potency means the concentration at half of the fitted maximal effect.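 On viability: plate controls were DMSO treated cells for no effect and wells without cells for full effect.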 Particulars: SET-2 AML cells viability, CellTiter-Glo luminescence, 48 h; viability: stronger effect = lower value, concentration not given here. The gist of the method:
(§1)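 AML cell lines seeded at 500 cells/well, treated with 11-point dose curves for 48 h. Viability by CellTiter-Glo luminescence, normalised to DMSO and empty wells; activity expressed as AUC and per-cell-line Z-transformed AUC.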

A short description of assay [5]: BET inhibitor-based combinations targeting novel dependencies in MECOM-rearranged (r) AML: OCI-AML3 cell line (AID 2202232). Further: nearly all actives have a fitted effect of over 35% in size. Further: potency means the concentration at half of the fitted maximal effect. Conditions: Potency: OCI-AML3 viability. Put shortly:
as §1

A short description of assay [6]: BET inhibitor-based combinations targeting novel dependencies in MECOM-rearranged (r) AML: MV-4-11 cell line (AID 2202233). Further: nearly all actives have a fitted effect of over 45% in size. Further: potency means the concentration at half of the fitted maximal effect. The gist of the method:
(§2)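 Cells at 500/well were exposed for 48 hr to MIPE v5.0 drugs as 11-point dose curves. Viability was read by CellTiter-Glo luminescence and normalized to DMSO and empty-well controls. Activity was expressed as AUC and per-cell-line Z-AUC.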

Assay [7] in a line: BET inhibitor-based combinations targeting novel dependencies in MECOM-rearranged (r) AML: HNT-34 cell line (AID 2202234). Further: nearly all actives have a fitted effect of over 35% in size. Further: potency means the concentration at half of the fitted maximal effect. Put shortly: as §2
A short description of assay [8]: BET inhibitor-based combinations targeting novel dependencies in MECOM-rearranged (r) AML: UCSD-AML1 cell line (AID 2202235). Further: nearly all actives have a fitted effect of over 40% in size. Further: potency means the concentration at half of the fitted maximal effect. Put shortly: as §2
Assay [9] is described as follows: BET inhibitor-based combinations targeting novel dependencies in MECOM-rearranged (r) AML: AML-191 cell line (AID 2202236; further: nearly all actives have a fitted effect of over 35% in size; further: potency means the concentration at half of the fitted maximal effect). The gist of the method: as §1
The nature of assay [10]: BET inhibitor-based combinations targeting novel dependencies in MECOM-rearranged (r) AML: AML-194 cell line (AID 2202237; further: nearly all actives have a fitted effect of over 40% in size; further: potency means the concentration at half of the fitted maximal effect). Put shortly:
as §1

Cellular tumor antigen p53 (Homo sapiens), sequence (P04637 whole entry, looked up): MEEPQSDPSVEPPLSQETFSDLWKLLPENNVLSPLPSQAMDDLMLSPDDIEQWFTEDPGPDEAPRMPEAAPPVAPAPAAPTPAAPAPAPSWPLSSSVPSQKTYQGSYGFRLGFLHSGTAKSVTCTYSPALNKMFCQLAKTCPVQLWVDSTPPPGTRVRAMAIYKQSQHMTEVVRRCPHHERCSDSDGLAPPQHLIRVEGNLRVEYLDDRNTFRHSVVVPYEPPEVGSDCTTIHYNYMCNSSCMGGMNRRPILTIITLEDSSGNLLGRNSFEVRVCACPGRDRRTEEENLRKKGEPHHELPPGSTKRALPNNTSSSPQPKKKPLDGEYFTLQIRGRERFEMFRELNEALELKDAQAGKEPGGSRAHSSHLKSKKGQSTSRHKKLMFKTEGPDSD

As for `Cc1cccc(Oc2cnc(=O)[nH]c2)c1`, in assay [1], the activation is -25%. Also, the Potency result in assay [2], in assay [3], in assay [5], in assay [6], in assay [7] and in assay [8] was “inactive” in each case. Besides, the Potency entry in [9] and in assay [10] was “inactive” in each case. Further, in [4], the viability is 115%.

As to `Cc1ccc(C(N)=O)cc1Nc1nccc(-c2cn(C(C)C)c3cnccc23)n1`, the Potency in [1] was 10.9 µM (active); in [4] it was 7.42 µM (active); in assay [5], 7.42 µM (active); in assay [6], 0.0833 µM (active); in assay [7], 2.95 µM (active); in assay [8], 4.68 µM (active). Besides, the Potency in assay [9] is 5.25 µM (active); in [10], 8.33 µM (active). Besides, the Potency result in assay [2] and in [3] was “inactive” throughout.

Turning to `O=C(Nc1nc2cccc(-c3ccc(CN4CCS(=O)(=O)CC4)cc3)n2n1)C1CC1`, the Potency in assay [1] was 43.2 µM (active) and 34.3 µM (active); in [4], 18.6 µM (active); in assay [5], 14.8 µM (active); in assay [6], 3.32 µM (active); in assay [7], 14.8 µM (active); in assay [8], 5.9 µM (active). Further, the figures for the Potency in assay [9] and in assay [10] were 9.34 µM (active) and 13.2 µM (active), respectively. Further, the Potency result in assay [2] and in assay [3] was “inactive” each time.

`Cc1[nH]nc(C(F)(F)F)c1Cc1sc2c(c1C(=O)N1C[C@](C)(O)CO1)c(=O)n(C)c(=O)n2C(C)C`: in [1], the activation is -10.3%. The Potency entry in assay [2], in assay [3], in assay [5], in assay [6], in assay [7] and in [8] was “inactive” throughout. Further, the Potency result in assay [9] and in assay [10] was “inactive” throughout. The viability in assay [4] was 110%.

Turning to `CNC(=O)c1ccc(Nc2ncc(C(F)(F)F)c(NCc3nccnc3N(C)S(C)(=O)=O)n2)cc1`, the Potency is 12 µM (active) in assay [1]; 3.32 µM (active) in [4]; 4.68 µM (active) in [5]; 0.296 µM (active) in assay [6]; 1.86 µM (active) in [7]; 2.63 µM (active) in [8]. Also, the Potency is 2.95 µM (active) in assay [9] and 3.72 µM (active) in [10]. Besides, the Potency entry in assay [2] and in assay [3] was “inactive” in each case.

Source of the values: PubChem BioAssay (NCATS).
